# Source: PubChem BioAssay (NCI)
# Compounds without any hit were thinned out: in the full panel of roughly 83,000, 20% have a hit.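 Each cell line was grown in a 96-well plate and treated with one concentration of compound for 48 hours. Values below 10 were considered active.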 A number with no mark means an inactive call. Calls of active or inactive are those of the source.
# Columns and labels:
# Test in all cases: NCI-60 one-dose screen, 48 h (100 = growth as untreated, 0 = no growth, -100 = all killed)
# SK-MEL-2 melanoma = details: 10 µM unless noted
# EKVX NSCLC = details: 10 µM unless noted
# SN12C renal = details: 10 µM unless noted
# UO-31 renal = details: 10 µM unless noted
# TK-10 renal = details: 10 µM unless noted
# ACHN renal = details: 10 µM unless noted
# A498 renal = details: 10 µM
# HL-60(TB) leukemia = details: 10 µM unless noted
# CCRF-CEM leukemia = details: 10 µM unless noted
# MOLT-4 leukemia = details: 10 µM unless noted
# SR leukemia = details: 10 µM unless noted
# RPMI-8226 leukemia = details: 10 µM unless noted
# OVCAR-8 ovarian = details: 10 µM unless noted
# OVCAR-5 ovarian = details: 10 µM unless noted
# OVCAR-4 ovarian = details: 10 µM unless noted
# SK-OV-3 ovarian = details: 10 µM unless noted
# IGROV1 ovarian = details: 10 µM unless noted
# OVCAR-3 ovarian = details: 10 µM unless noted
# HS 578T breast = details: 10 µM unless noted
# CAKI-1 renal = details: 10 µM unless noted
SMILES,growth (SK-MEL-2 melanoma),growth (EKVX NSCLC),growth (SN12C renal),growth (UO-31 renal),growth (TK-10 renal),growth (ACHN renal),growth (A498 renal),growth (HL-60(TB) leukemia),growth (CCRF-CEM leukemia),growth (MOLT-4 leukemia),growth (SR leukemia),growth (RPMI-8226 leukemia),growth (OVCAR-8 ovarian) [%],growth (OVCAR-5 ovarian),growth (OVCAR-4 ovarian),growth (SK-OV-3 ovarian) [%],growth (IGROV1 ovarian),growth (OVCAR-3 ovarian),growth (HS 578T breast),growth (CAKI-1 renal)
C1CCC2(CC1)OOCNCOO2,102%,99%,110%,93.6%,91.3%,110%,97.4%,71.7%,99.5%,77.9%,62.8%,102%,101,109%,112%,105,104%,103%,115%,
CC(=O)O[C@H](C[C@H](C(C)C)N(C)C(=O)[C@@H](NC(=O)[C@H]1CCCCN1C)C(C)C)c1nc(C(=O)N[C@@H](Cc2ccccc2)C[C@H](C)C(=O)O)c(CCOCc2ccccc2)s1,2.3% (active),49%,9.77% (active),31.8%,31.3%,12.3%,,,9.38% (active),11%,9.77% (active),-3.42% (active),10.8,35.7%,,44.6,10.7%,-6.07% (active),11.4%,24.4%
O=C(O)C1C(C(=O)O)C2(Cl)C(Cl)=C(Cl)C1(Cl)C2(Cl)Cl.[Hg] (centres undefined),102%,102%,87.4%,111%,144%,99%,149%,68.9%,71.8%,72.6%,60.6%,84%,106,106%,108%,120,74.8%,39.8%,102%,
CNC(=O)Oc1ccc(C(C)(C)C)cc1OC(=O)NC,70.7%,82.1%,95.2%,94.9%,98.2%,106%,98.8%,85.8%,96.6%,81.6%,87.9%,95.5%,100,108%,96.3%,88.4,104%,102%,106%,
O=[N+]([O-])CC(O)C(Cl)(Cl)Cl (centres undefined),150%,101%,106%,80.2%,110%,96.5%,87.3%,83.7%,-21.1% (active),107%,98.5%,71.7%,116,93.6%,94.2%,100,102%,116%,,
CCC1CC(O)c2c(O)c3c(c(O)c2C1O)C(=O)c1cccc(O)c1C3=O (centres undefined) (tested in a mixture with another compound),-63% (active),-4.25% (active),0.851% (active),-32.9% (active),-13.7% (active),-18.1% (active),,-45.5% (active),-21.5% (active),-23.3% (active),-0.491% (active),-35.8% (active),,-78.2% (active),-21.6% (active),11.1,-53.5% (active),-12% (active),,0.243% (active)
CN(C)C(=O)Oc1ccccc1-c1ccccc1,102%,101%,102%,86.3%,109%,104%,115%,99.7%,96.9%,89.9%,103%,104%,100,109%,128%,100,113%,108%,113%,
COC(=O)[C@@H](C)C[C@H](Cc1ccccc1)NC(=O)c1csc(CC[C@H](C(C)C)N(C)C(=O)[C@@H](NC(=O)[C@H]2CCCCN2C)C(C)C)n1,35.7%,40.8%,36.5%,48.8%,60.5%,45.2%,0.74% (active),-34.4% (active),13.8%,14.4%,15.9%,19.8%,20.6,54%,53.2%,37.7,32.4%,-5.55% (active),33.2%,
Fc1ccc2c(c1)c(-c1nc(-c3c[nH]c4ncccc34)cs1)cn2CCN1CCOCC1,67.4%,32.8%,65.8%,25.5%,64.1%,48.3%,74.1%,48.1%,35.2%,35.4%,39.7%,29%,33.5,89.8%,44.7%,87.2,21.5%,59.5%,53.8%,
CN1C(=O)C(=Cc2cn(CCCCCCn3c4ccccc4c(=O)c4ccccc43)c3ccccc23)C(=O)N(C)C1=O,92.8%,96.2%,104%,65.6%,111%,92.9%,110%,79.3%,109%,97.5%,77%,103%,95.2,77%,95.2%,87,90.5%,102%,101%,
Cc1sc2c(c1C)C(c1ccc(Cl)cc1)=N[C@@H](CC(=O)OC(C)(C)C)c1nnc(C)n1-2,48.8%,42.2%,49.5%,13.4%,22.5%,31.1%,-11.8% (active),4.3% (active),38.7%,48.3%,19.2%,23.5%,53,45.4%,42.6%,39.3,31.4%,20%,-4.04% (active),
